A selection: hits, their analogues and other compounds. The true share with any hit is near 2.4%.
C diff HTS: C. difficile growth inhibition | Clostridium difficile clinical isolate growth, OD600, 24 h; hits give low values | growth activity, negative = inhibition, % at 16 µg/mL (by protocol) | 86,000 compounds, 0.25% hits;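 active means mean growth activity at or below -80% and every replicate also at or below -80%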;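 further: 0% = DMSO wells and -100% = levofloxacin 16 µg/mL wells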
Pf Dd2 growth: blocks growth of Plasmodium falciparum Dd2 parasites; 94,000 compounds, 2.3% hits; AID 1159554; activity change, % at 10 µM; P. falciparum Dd2 growth, SYBR Green, 72 h; hits give low values; in the data active means activity change below about -80%
* hit, by the source's call; ? = inconclusive; · = not tested or not shown; ! = not active in a repeat.

SMILES	C diff HTS	Pf Dd2 growth
C[C@H]1CN([C@@H](C)CO)C(=O)c2c(c3ccccc3n2C)-c2ccccc2CO[C@@H]1CN(C)S(=O)(=O)c1ccc(C#N)cc1	·	-72.7
C[C@H]1CN([C@@H](C)CO)C(=O)c2cccc(NC(=O)c3nc4ccccc4s3)c2O[C@H]1CN(C)Cc1ccc(C(=O)Nc2ccccc2N)cc1	·	-91.2*
C[C@H](CO)N1C[C@H](C)[C@@H](CN(C)C(=O)c2cccc(F)c2)Oc2cc(-c3ccncc3)ccc2S1(=O)=O	3.5	-47.1
Cc1ccc(-c2ccc([C@@H]3[C@H](CO)N4CCCCN(C(=O)Nc5ccccc5)C[C@@H]34)cc2)cc1	-91.7*	-9.2
O=C(C[C@@H]1C[C@@H]2c3cc(NC(=O)Nc4ccccc4)ccc3O[C@@H]2[C@H](CO)O1)NCc1ccncc1	·	7.0
CC(C)NC(=O)Nc1ccc2c(c1)CC(=O)N([C@@H](C)CO)C[C@H](C)[C@@H](CN(C)Cc1ccc(Cl)c(Cl)c1)O2	19.0	-16.4
COc1ccc(S(=O)(=O)Nc2cccc3c2O[C@H](CN(C)Cc2ccc(C(=O)Nc4ccccc4N)cc2)[C@H](C)CN([C@H](C)CO)C3=O)cc1	10.5	-87.4*
C[C@H](CO)N1C[C@H](C)[C@@H](CN(C)CC2CC2)Oc2ccc(NC(=O)Nc3ccc4c(c3)OCO4)cc2CC1=O	1.8	-82.9*
COc1ccc(C#Cc2cnc3c(c2)C(=O)N([C@H](C)CO)C[C@H](C)[C@H](CN(C)S(=O)(=O)c2ccc(C)cc2)O3)cc1OC	-4.9	-85.2*
C[C@@H]1CN([C@@H](C)CO)C(=O)c2c(c3ccccc3n2C)-c2ccccc2CO[C@H]1CN(C)Cc1ccc(F)cc1	51.4	-50.3
N#C[C@@H]1[C@H](c2ccccc2/C=C/c2ccccc2)[C@H](CO)N1S(=O)(=O)c1ccc(F)cc1	90.7	-90.8*
COc1ccc2c3c(n(C)c2c1)[C@H](CO)N(CC1CC1)CC31CN(C(=O)c2ccc3c(c2)OCO3)C1	1.5	-89.3*
CN(C)CC#Cc1ccc([C@@H]2[C@H](CO)N3CCCCN(C(=O)CN(C)C)C[C@@H]23)cc1	11.0	-33.1
O=C(c1ccccc1)N1CC2(C1)[C@H](c1ccccc1)[C@H](CO)N2Cc1cc(F)ccc1F	4.2	-4.6
N#Cc1cccc(-c2ccc3c(c2)[C@H]2[C@H](CCN2C(=O)C2CCCCC2)[C@H](CO)N3)c1	-26.0	-12.3
O=C(Nc1cc(F)ccc1F)N[C@@H]1CC[C@H](CCNC(=O)c2cnccn2)O[C@@H]1CO	·	-4.4
C[C@@H]1CN([C@@H](C)CO)C(=O)Cc2cc(NC(=O)Nc3ccc4c(c3)OCO4)ccc2O[C@@H]1CN(C)CC1CC1	-2.9	-88.2*
C[C@@H]1CN([C@H](C)CO)C(=O)c2cccc(NC(=O)CCCCCC(=O)Nc3ccccc3N)c2O[C@H]1CN(C)C(=O)Nc1ccccc1	0.9	-58.6
C[C@@H]1CCCCO[C@@H](CN(C)S(=O)(=O)c2ccc(Cl)cc2)[C@H](C)CN([C@@H](C)CO)C(=O)c2cc(NC(=O)Nc3ccc4c(c3)OCO4)ccc2O1	2.6	-64.9
O=C(C[C@H]1C=C[C@H](NC(=O)c2cccnc2)[C@@H](CO)O1)NCc1ccc(Cl)c(Cl)c1	·	-8.0
CN(C)C(=O)c1ccc(-c2ccc(C3[C@@H]4CN(Cc5ccc6c(c5)OCO6)C[C@H]3N4)cc2)cc1 (some centres not stated)	-5.2	-81.7*!
C[C@@H]1CN([C@H](C)CO)C(=O)Cc2cc(NS(=O)(=O)c3ccc(Cl)cc3)ccc2O[C@@H]1CN(C)S(C)(=O)=O	-6.3	19.5
C[C@H]1CN([C@@H](C)CO)C(=O)c2ccccc2-c2ccccc2CO[C@@H]1CN(C)Cc1ccc(C(F)(F)F)cc1	65.7	-26.4
CN1c2ccc(Br)cc2[C@@H]2[C@@H](CCN2C(=O)Nc2ccc(F)cc2)[C@@H]1CO	15.3	17.6
CO[C@@H]1CN(C)C(=O)c2ccc(NC(=O)C3CC3)cc2OC[C@@H](C)N(Cc2ccccc2)C[C@@H]1C	·	8.1
SMILES	C diff HTS	Pf Dd2 growth
COc1cccc(C#Cc2ccc3c(c2)[C@@H]2[C@@H](CCN2S(=O)(=O)c2ccccc2)[C@@H](CO)N3)c1	26.1	-57.3
CCCC#Cc1ccc([C@@H]2[C@H](CO)N3CCCCN(S(=O)(=O)c4ccccc4C)C[C@@H]23)cc1	-96.3*	-72.8
COc1ccc2c3c([nH]c2c1)[C@H](CO)N(C(=O)C1CCOCC1)CC31CCN(Cc2nccs2)CC1	-3.6	-87.6*
COc1ccc(S(=O)(=O)Nc2ccc3c(c2)C(=O)N([C@H](C)CO)C[C@H](C)[C@@H](CN(C)Cc2ccc(Cl)c(Cl)c2)OCCCC[C@H](C)O3)cc1	·	-62.3
COc1ccc(S(=O)(=O)N(C)C[C@@H]2Oc3c(NC(=O)CCCCCC(=O)Nc4ccccc4N)cccc3C(=O)N([C@@H](C)CO)C[C@@H]2C)cc1	1.3	-66.8
CO[C@@H]1CN(C)C(=O)c2ccc(NC(=O)NC(C)C)cc2OC[C@@H](C)N(Cc2ccccc2)C[C@@H]1C	·	-45.2
C[C@@H]1CN([C@H](C)CO)C(=O)Cc2cc(NC(=O)Cc3cn(C)c4ccccc34)ccc2O[C@H]1CN(C)Cc1ccc(Cl)c(Cl)c1	-5.9	-55.5
COc1ccc2c3c([nH]c2c1)[C@@H](CO)N(C(=O)Nc1ccccc1F)CC31CCN(C(C)=O)CC1	3.0	-12.5
O=C(Nc1ccc(F)cc1)N1CCCCN2[C@@H](CO)[C@@H](c3ccc(-c4cccc(F)c4)cc3)[C@@H]2C1	-98.6*	-52.8
C/C=C/c1ccc2c(c1)[C@@H]1[C@@H](CCN1S(=O)(=O)c1ccccc1C)[C@H](CO)N2	5.9	-85.6*
C[C@H](CO)N1C[C@H](C)[C@H](CN(C)C(=O)Nc2ccc3c(c2)OCO3)Oc2ccc(NC(=O)CCC(F)(F)F)cc2CC1=O	2.8	-1.3
Cc1ccccc1S(=O)(=O)N1CCCCN2[C@H](CO)[C@H](c3ccc(-c4ccccc4)cc3)[C@H]2C1	33.6	-81.9*
CO[C@@H]1CN(C)C(=O)c2cc(NC(=O)C3CCOCC3)ccc2OC[C@H](C)N(Cc2nccs2)C[C@@H]1C	·	20.3
Cc1ccc(S(=O)(=O)Nc2ccc3c(c2)C(=O)N([C@@H](C)CO)C[C@H](C)[C@H](CN(C)C(=O)Nc2cccc4ccccc24)OCCCC[C@@H](C)O3)cc1	-4.0	?
O=C(C1CC1)N1C[C@@H]2N[C@H](C1)C2c1ccc(-c2ccccc2F)cc1 (some centres not stated)	1.0	-87.1*!
N#C[C@@H]1[C@@H](c2ccc(C#CC3CCCC3)cc2)[C@H](CO)N1S(=O)(=O)c1ccccc1	-19.2	-28.9
Cc1ccc(S(=O)(=O)N[C@@H]2CC[C@@H](CCNC(=O)CN3CCOCC3)O[C@H]2CO)cc1	1.4	6.8
COCC(=O)N1CC2(C1)CN(Cc1cccc(Cl)c1)[C@H](CO)c1[nH]c3cc(OC)ccc3c12	-1.1	-56.9
COc1cccc(C(=O)Nc2ccc3c(c2)C(=O)N(C)C[C@@H](OC)[C@H](C)CN(CC2CC2)[C@H](C)CO3)c1	·	11.6
C[C@@H]1CCCCO[C@H](CN(C)S(=O)(=O)c2ccccc2)[C@H](C)CN([C@@H](C)CO)C(=O)c2cc(NC(=O)Nc3ccc(F)cc3)ccc2O1	-3.0	-71.9
C[C@@H]1CCCCO[C@H](CN(C)C(=O)Nc2cccc3ccccc23)[C@H](C)CN([C@H](C)CO)C(=O)c2cc(NS(=O)(=O)c3ccc(F)cc3)ccc2O1	1.6	-83.5*
